Hits are enriched below; roughly 4.2% of the tested compounds scored in any of these assays.
Sfp PPTase inh: inhibitors of Bacillus subtilis Sfp phosphopantetheinyl transferase | Potency, µM, for the others: largest response in the series, negative = inhibition, most hits filed as inhibitors | Biochemical Sfp PPTase activity, qHTS | 3.5% of 310,000 active | Q9F4F7 | AID 1490;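 also: the enzyme is Sfp with the accession as filed and its product quenches rhodamine fluorescence; 0% = enzyme reaction without inhibitor and -100% = no enzyme wells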
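After 15 min at room temperature with compound, 15 nM Sfp received 5 uM rhodamine-CoA plus 12.5 uM BHQ-2-ybbR (50 mM Hepes pH 7.6, 10 mM MgCl2). Rate came from the fluorescence difference over 30 min, ex 525/em 598 nm.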
12-LOX inh: blocks human arachidonate 12S-lipoxygenase | Potency, µM (highest dose often 108 µM), for inactives: at the top dose activity change, negative = inhibition, most hits filed as inhibitors | P18054 | 1.1% of 580,000 active | purified 12hLO, xylenol orange hydroperoxide absorbance; also: % is scaled to controls: 0 for no effect and ±100 for the full control effect
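Purified human 12hLO at 150 nM in 25 mM Hepes, 0.01% Triton X-100, pH 7.0, preincubated 15 min at room temperature with compound. Reaction started with 40 uM arachidonic acid, 30 min at room temperature. Hydroperoxide measured by Fe-xylenol orange, 573/405 nm absorbance ratio.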
VDR inh: inhibitors of human vitamin D receptor; P11473; VDR-SRC2-3 peptide fluorescence polarization, 2 h; Potency, µM, without a hit: max response, negative = inhibition, usual class: inhibitors; 0.93% of 400,000 active; AID 504847; also: % is scaled to controls: 0 for no effect and ±100 for the full control effect
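After 23 nl compound addition and a short centrifugation, plates sat for 2 hours at ambient temperature; polarization of fluorescence then indicated loss of VDR binding to peptide SRC2-3.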
PLK1 PBD block: blocks phosphopeptide binding to human PLK1 polo-box domain. Plk1 PBD binding of FITC phosphopeptide, fluorescence polarization. Potency, µM, for inactives: max response, negative = inhibition, usual class: inhibitors. 2.8% of 360,000 active. AID 720504; also: series mostly up to about 57 µM; % is scaled to controls: 0 for no effect and ±100 for the full control effect; nearly all actives have a fitted effect of over 65% in size
Target sequence (P53350 whole entry, looked up, the tested form may be a part): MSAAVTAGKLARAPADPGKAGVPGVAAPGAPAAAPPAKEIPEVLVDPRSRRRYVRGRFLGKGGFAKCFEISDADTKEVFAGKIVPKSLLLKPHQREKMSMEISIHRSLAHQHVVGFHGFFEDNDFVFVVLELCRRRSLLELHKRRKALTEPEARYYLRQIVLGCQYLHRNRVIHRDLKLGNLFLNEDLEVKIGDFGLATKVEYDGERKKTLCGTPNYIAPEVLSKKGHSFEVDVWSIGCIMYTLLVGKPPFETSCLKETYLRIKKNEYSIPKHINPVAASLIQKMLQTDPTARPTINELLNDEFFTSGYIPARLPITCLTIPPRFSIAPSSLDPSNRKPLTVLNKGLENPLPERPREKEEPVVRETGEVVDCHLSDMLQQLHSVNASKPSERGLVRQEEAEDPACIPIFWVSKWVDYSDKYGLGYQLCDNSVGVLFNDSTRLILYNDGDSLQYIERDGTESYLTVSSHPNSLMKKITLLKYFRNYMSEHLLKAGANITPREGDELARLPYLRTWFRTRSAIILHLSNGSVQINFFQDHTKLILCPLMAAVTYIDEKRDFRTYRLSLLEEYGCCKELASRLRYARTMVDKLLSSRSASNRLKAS
VDR confirm: inhibits human vitamin D receptor, primary hit validation. shares compounds with VDR inh. VDR-coactivator inhibition assay, qHTS confirmation. Potency, µM, hits mostly inhibitors. 89% of 840 active. AID 602199
VDR FP fluor: blocks human VDR-coactivator binding in fluorescein assay | VDR-coactivator binding, fluorescein fluorescence polarization | shares compounds with VDR inh | Potency, µM (series often up to 57.1 µM), for the others: at the top dose activity change, negative = inhibition, usual class: inhibitors | AID 602200 | 48% of 840 active
VDR bla: VDR (human) inhibition, cell-based beta-lactamase validation | shares compounds with VDR inh | VDR beta-lactamase reporter cells, FRET ratio; cells co-treated with VDR agonist LG190178 | Potency, µM (top dose mostly 46.1 µM), for inactives: top-dose activity change, negative = inhibition, most hits filed as inhibitors | 23% of 840 active | AID 602202; also: % is scaled to controls: 0 for no effect and ±100 for the full control effect
VDR viability: cytotoxic in counter-screen for VDR inhibitors; cytotoxicity counter-screen, cell viability, qHTS; 18% of 840 active; Potency, µM (series often up to 48.3 µM), without a hit: at the top dose activity change, negative = cytotoxicity, actives largely listed as cytotoxic; shares compounds with VDR inh;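 also: plate controls were DMSO for no effect and high-concentration cycloheximide for full effect; nearly all actives have a fitted effect of over 75% in size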
Active calls of the source: *; ? = inconclusive; . = not tested or not shown; [ ] = dose if it differs, or a comment. Calls follow the shape of the dose curve; as a rule, active = well fitted curve in the direction sought with a large enough effect; inconclusive = small, poorly fitted or top-dose-only effect, or another doubt; inactive = no such curve, though single readings can be large; an effect the other way counts as inactive or inconclusive. Potency is read from the fitted curve at half-maximal effect.

SMILES	Sfp PPTase inh	12-LOX inh	VDR inh	PLK1 PBD block	VDR confirm	VDR FP fluor	VDR bla	VDR viability
COc1ccc(Cl)cc1S(=O)(=O)NC(C)C(=O)NCc1ccncc1 (stereo not given)	7%	2%	-11%	-14%	.	.	.	.
COc1cccc(C(=O)/C=C/c2ccc(OCC#N)c(OC)c2)c1	-10%	-4%	50µM*	-1%	27*	14µM*	?	?
COc1ccc(S(=O)(=O)N2CCCCC2)cc1NC(=O)C1CC1	.	-11%	5%	-4%	.	.	.	.
CCCOc1ccc(CNC(=O)C(NS(=O)(=O)c2cccs2)C(C)C)cc1 (stereo not given)	.	-26%	5%	.	.	.	.	.
CSc1ccc(/C=C/C(=O)c2c(O)cc(C)oc2=O)cc1	13%	-15%	?	-7%	5.3*	152%	?	?
CCN(c1ccccc1)S(=O)(=O)c1ccc(NC(=O)c2nc(S(C)(=O)=O)ncc2Cl)cc1	20µM*	-26%	40µM*	17µM*	13*	?	?	16µM*
CCOC(=O)c1ccc(NC(=O)Cn2c(=O)oc3ccccc32)cc1	11%	?	6%	-9%	.	.	.	.
O=C(Nc1cc(S(=O)(=O)N2CCOCC2)ccc1N1CCCCC1)c1ccccc1Br	.	?	89µM*	4.7µM*	17*	?	17%	19%
CNc1ccc(Br)cc(C(=O)/C=C/c2cccc(Cl)c2Cl)c1=O	22µM*	6.3µM*	?	?	8.9*	-22%	23µM*	-26%
Cc1ccc(CN2CCSCC2)c(C)c1	?	-27%	-11%	1%	.	.	.	.
O=c1[nH]c2cc(C(F)(F)F)ccc2n1-c1cc(C(F)(F)F)ccc1O	15%	?	-2%	-13%	.	.	.	.
Cc1nsc(NC(=O)N2CCCN(c3ccccc3)CC2)n1	.	18%	.	.	.	.	.	.
Cc1ccc(CNC(=O)c2nc(S(=O)(=O)Cc3ccccc3F)ncc2Cl)cc1	.	-25%	.	.	.	.	.	.
CC(C)Cc1nc(N2CCN(C(=O)c3ccccc3)CC2)c(C#N)c2c1CCC2	?	0%	-8%	-5%	.	.	.	.
Cc1ccccc1C1=NN(S(=O)(=O)c2ccc(F)cc2)C(c2ccc3nccnc3c2)C1 (stereo not given)	.	17%	.	.	.	.	.	.
CCC(=O)N1N=C(c2ccc(Cl)cc2)CC1c1ccco1 (stereo not given)	-13%	0%	1%	-1%	.	.	.	.
Cc1cccc(C)c1NC(=O)c1nc(S(=O)(=O)Cc2ccccc2F)ncc1Cl	.	.	.	.	?	4µM*	6.5µM*	?
COc1ccc(Cc2c(O)nc(SC)n(C(C)=O)c2=O)cc1	21%	0%	?	-14%	?	5.6µM*	7%	6%
Cc1c(Cc2ccc3c(c2)OCO3)sc(NC(=O)c2cccc3ccccc23)c1C(N)=O	35µM*	?	?	6µM*	10*	14µM*	?	-26%
O=C(Nc1cc(S(=O)(=O)N2CCOCC2)ccc1N1CCCCC1)c1ccc(Cl)cc1	.	?	?	5.3µM*	9.5*	?	2%	22%
O=C(Nc1ccc(Cl)cc1)c1cc(S(=O)(=O)N2CCCc3ccccc32)ccc1F	.	-24%	7%	.	.	.	.	.
CCC(=O)OCCNc1cc(Sc2nc3ccccc3s2)c2nonc2c1[N+](=O)[O-]	4µM*	?	8.9µM*	1.9µM*	6.7*	3.2µM*	16µM*	?
O=C(/C=C\c1ccccc1OC(=O)c1ccccc1F)c1cc2ccccc2o1	?	-17%	14µM*	-16%	?	3.5µM*	?	?
CCOc1cc(/C=C2\N=C(C)OC2=O)cc(Cl)c1OCC(=O)OC	.	-12%	45µM*	0%	9.5*	?	-2%	10%
Cc1nc([C@H]2CCN(Cc3cc(F)c(F)cc3F)C[C@H]2NC(=O)C2CC2)n[nH]1	.	66%	.	.	.	.	.	.
SMILES	Sfp PPTase inh	12-LOX inh	VDR inh	PLK1 PBD block	VDR confirm	VDR FP fluor	VDR bla	VDR viability
Cc1oc2c(c1C(=O)c1ccc(Cl)cc1)C(=O)C(=O)c1ccccc1-2	?	?	?	?	3.5*	3.5µM*	2.9µM*	3.8µM*
CC(C)(C)OC(=O)N1O[C@H]2C[C@@H]1[C@@H]1[C@@H]2N=NN1C12CC3CC(CC(C3)C1)C2	.	?	-3%	-8%	.	.	.	.
O=C(Nc1ccc2ccccc2c1)c1nc(S(=O)(=O)Cc2ccccc2F)ncc1Cl	.	.	.	.	3.5*	3.5µM*	18µM*	19µM*
COc1ccc(C2=CC(=O)N(Nc3ccccc3)C2=O)cc1	-4%	?	?	-25%	3.2*	3.5µM*	-7%	13%
CCNc1ncc2nc(-c3cccs3)c(=O)n(Cc3cccc(OC)c3)c2n1	16%	?	-14%	.	.	.	.	.
N#CC1=C(N)C(C#N)(C#N)[C@H](c2cccnc2)[C@H]2CN(C(=O)OCc3ccccc3)CC=C12	-20%	-11%	13µM*	?	27*	?	33%	13%
C[C@H](NC(=O)[C@@H]1CSC2c3ccccc3C(=O)N21)C(=O)NC1CCCC1 (stereo not given in full)	1%	13%	-12%	-10%	.	.	.	.
Cc1ccc(-n2c3c(cc(C(=O)NCc4ccco4)c2=O)C(=O)CCC3)cc1	1%	-24%	4%	1%	.	.	.	.
CCN(CC)CCNC(=O)c1ccccc1C(=O)c1ncc[nH]1	?	0%	1%	-6%	.	.	.	.
O=C1CCCCC(CNC(=O)c2ccc3ncccc3c2)N1 (stereo not given)	.	33%	.	.	.	.	.	.
CCCOc1ccccc1/C=C1/C(=O)ON=C1C	56µM*	40µM*	25µM*	3µM*	13*	?	15%	20%
CN(C)CCOc1ccccc1-c1ccccc1	?	?	-3%	-6%	.	.	.	.
CC(C)[C@@H](OCc1ccccc1)[C@H](C)/C=N\OC[C@@H](O)COCc1ccco1	5%	.	.	.	.	.	.	.
COc1ccccc1NS(=O)(=O)c1cc(N)ccc1N1CCOCC1	.	?	79µM*	0%	21*	20µM*	25%	32%
Fc1ccc(-c2n[nH]c(=S)n2Cc2ccccc2)cc1	-10%	.	-16%	-9%	.	.	.	.
COC1=C(C)C(O)=C(C(=O)/C=C/c2ccccc2)C(=O)C1(C)C	2%	9%	20µM*	-3%	17*	20µM*	?	-3%

Screens as filed in PubChem.
